ADAM17 inh = inhibitors of human ADAM17 | recombinant ADAM17, EDANS/DABCYL FRET peptide cleavage | P78536 | AID 720648 | inhibition, % at 6.95 µM | 370,000 tested, 0.83% active;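 active means inhibition above the mean of compounds lying between control limits plus 3 SD, set per campaign, cut at about 8.5% in these data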
ADAM10 inh = inhibitors of human ADAM10; inhibition, % at 7 µM; O14672; 370,000 tested, 0.62% active; AID 720582; recombinant ADAM10, EDANS/DABCYL FRET peptide cleavage, 3 h;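 active means inhibition above a per-campaign cutoff equal to the mean of compounds falling between control-based bounds plus 3 SD, cut at about 20% in these data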
NPR1 activator = GC-A (human) enzyme activation. P16066. HEK293 GC-A cells, cGMP TR-FRET, EC30 ANP; 0% at EC30 ANP, 100% saturating ANP. activation, % at 10 µM. 370,000 tested, 0.14% active. AID 1671463; in the data active means activation above about 40%
proKLK7 act = proKLK7 (human) activation, primary screen | purified proKLK7, EDANS-DABCYL substrate fluorescence; 100% is mature enzyme control, 0% vehicle | P49862 | 370,000 tested, 0.9% active | activation, % at 7 µM;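 active means activation above the mean of all tested compounds plus 3 SD, computed per campaign excluding outliers beyond control limits, cut at about 13% in these data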
NPR2 activator = GC-B (human) receptor activation; P20594; HEK293-GC-B cells, CNP EC30, cGMP TR-FRET; 0% at EC30 CNP, 100% saturating CNP; activation, % at 10 µM; 370,000 tested, 0.11% active; AID 1920062;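 active means activation at 10 µM reaching about 35% in either raw or pattern-adjusted values, limit read from the data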
Large screens that a line does not name were inactive. Most compounds without a hit are left out; they make up all but 2.2% or so of the library.

O=C(NC1CCCCN(Cc2ccc(Cl)cc2)C1=O)c1cccc(F)c1 (configuration not stated)	none
C[C@@H]1CCN(C2CC2)S(=O)(=O)c2ccc(N3CCC[C@@H]3CO)cc2O1	none
COc1ccc(C)cc1S(=O)(=O)Nc1cccc(C)c1	none
O=C(CSc1ncnc2c1oc1ccccc12)Nc1ccccc1F	NPR1 activator 63.1
O=c1c2ccccc2[nH]n1[C@@H](Cc1ccccc1)Cn1cc(-c2ccc(-c3ccccc3)cc2)nn1	none
CCn1c(=O)c(C(=O)CN2c3ccccc3CC2C)c(N)n(Cc2ccccc2)c1=O (configuration not stated)	NPR1 activator 41.1
COc1ccc(CCN2CC(O)=C(c3nc4ccccc4c(=O)[nH]3)C2=N)cc1OC	NPR1 activator 70.3
C=CCN1C(=O)[C@@H](CC(=O)NCc2cccs2)[C@]2(C(=O)OCC)CCCCC/C=C/12	none
CC(C)NC(=S)N/N=C1\CCCCc2ccccc21	none
CC(C)OC(=O)C1=CNCC(C)(C)c2c1[nH]c1cc(F)ccc21	none (no result: proKLK7 act)
CCOCCCn1c(=NC(C)=O)c(C(=O)OCC)cc2c(=O)n3ccccc3nc21	none
COc1ccc(C(=O)CSc2nnc(-c3n[nH]c4c3CCC4)n2N)cc1OC	NPR2 activator 43.6
N#Cc1ccc(NC(=O)COC(=O)CSc2nnc(-c3ccc(Cl)cc3)o2)cc1	NPR1 activator 62.3
CN(C)CCC(=O)c1ccc(F)cc1	NPR1 activator 71.9
CC(C)CCSc1nc(N2CCOCC2)c2c(c1C#N)CC(C)(C)OC2	NPR2 activator 42.9
CN1C(=O)C[C@@](C#N)(C(=O)NCc2ccc3c(c2)OCO3)[C@H]1c1ccccc1	none
Cc1onc(C(=O)N2CCN(C(c3ccccc3)c3ccccc3)CC2)c1Br	none (no result: proKLK7 act)
O=C(O)c1ccc(C=Nn2c(-c3ccc(F)cc3)n[nH]c2=S)cc1	none
CC1=NN(c2ccccc2)C(=O)/C1=C/c1ccc(Cl)cc1	ADAM10 inh 24.7
CCN(CC)C(=O)[C@H]1CC(CC(=O)NCCN2CCOCC2)C(=O)N2CCc3c([nH]c4ccccc34)[C@]12C (some centres not stated)	none
N#Cc1cc2c(=O)n3ccccc3nc2n(Cc2cccnc2)c1=O	none
COc1ccc(OC)c(CN2C(=O)COc3ccccc3C2c2nnnn2C2CCCC2)c1 (configuration not stated)	none
Cc1ccc2c(c1)N(C(=O)CSc1nncn1C)C(C)(C)c1ssc(=S)c1-2	ADAM17 inh 8.8
COC(=O)C1=CC(=O)C=C(OC)[C@@]12Oc1cc(C)cc(OC)c1C2=O	NPR1 activator 79.0
NC(=O)[C@H]1CC2(CC(c3cccc(NC(=O)CC(c4ccccc4)c4ccccc4)c3)=NO2)CN1C(=O)C(c1ccccc1)c1ccccc1 (some centres not stated)	ADAM17 inh 12.8
Cc1c(O)ccc2c(CN(C)Cc3ccccc3)cc(=O)oc12	none
O=C(CSc1nnc(-c2cccs2)o1)c1cccc([N+](=O)[O-])c1	none
O=C(c1cnn2c(C(F)(F)F)cc(-c3ccc4c(c3)OCO4)nc12)N1CCCC1	NPR2 activator 44.8
CCO[C@H]1OC(C(=O)NCc2nc3ccccc3[nH]2)=C[C@@H](c2ccccc2)[C@@H]1CCCO	none
O=C1CCCc2oc3c(cc(NS(=O)(=O)c4ccc5c6c(cccc46)C(=O)N5)c4ccccc43)c21	proKLK7 act 26.3
CCOC(=O)[C@@H](CCc1ccccc1)N[C@@H](C)C(=O)N1CCC[C@H]1C(=O)O	none
COc1ccccc1N1CCN(C2=Nc3cccc4cccc2c34)CC1	none
C[C@H]1C(=O)N2[C@@H](C[C@]3(c4c[nH]c5ccccc45)c4ccccc4N(S(=O)(=O)c4ccccc4)[C@H]23)C(=O)N1C	none (no result: proKLK7 act)
COCCCN1C(=O)[C@H](CC(=O)N2CCCCC2)[C@]2(C(=O)OC)CCCCC=C12	none
COC(=O)C1CN(Cc2cn(Cc3ccc(F)cc3)nn2)CCS(=O)(=O)N1Cc1ccc(OC)cc1 (configuration not stated)	none
CCN(CC)CCC(=O)c1ccc(F)cc1	NPR1 activator 74.3
CCOc1ccc(C(=O)NCCO)cc1	none
CC(C)(C)c1ccc(-n2nc(C#N)c(Cl)cc2=O)cc1	NPR1 activator 68.6, NPR2 activator 74.5
COC(=O)c1cc(-c2ccc(Br)cc2)on1	NPR1 activator 59.3
COc1cc(C(C)=O)ccc1Oc1ncnc2c1cnn2-c1ccc(F)cc1	NPR1 activator 47.1
O=C(COC(=O)CSc1nnc(-c2ccc(Cl)cc2)o1)NCc1ccc2c(c1)OCO2	NPR1 activator 63.3
O=C([C@@H]1C[C@H]1c1ccccc1)N1CC[C@H]2[C@H](CCCN2Cc2ccc(F)cc2)C1	none
COc1ccc(NC(=O)Nc2cc(C)nn2-c2ccccc2)cc1	none
COc1ccc(-n2c(SCC(=O)NCCCSC)nnc2-c2ccncc2)cc1	none
Clc1cc(Cl)cc(CNC2CCC23CCCCC3)c1 (configuration not stated)	none (no result: proKLK7 act)
NC(=O)c1c(NC(=O)COC(=O)CSc2nnc(-c3ccc(Cl)cc3)o2)sc2c1CCC2	NPR1 activator 50.9
Cc1nn(-c2ccccc2)c2sc(C(=O)N3CCN(Cc4ccc(F)cc4)CC3)cc12	none
CN(c1ccccc1)c1ccc(/C=C(\CCC(=O)O)c2nc3ccccc3s2)cc1[N+](=O)[O-]	ADAM17 inh 9.8
CCN(CC)Cc1cc(Nc2c3ccccc3nc3c4ccccc4n(C)c23)cc(CN(CC)CC)c1O	proKLK7 act 23.4
Cc1ccc(C(=O)CCS(=O)(=O)c2ccc(Br)cc2)cc1	NPR1 activator 45.5
Cc1cccc(Cn2nc(C(C)(C)C)cc2C(=O)Nc2ccc(F)cc2)c1	ADAM17 inh 9.0, ADAM10 inh 25.3
C[C@@H]1CN([C@H](C)CO)C(=O)c2cc(NC(=O)Nc3ccc(C(F)(F)F)cc3)ccc2O[C@H]1CN(C)S(=O)(=O)c1ccc(Cl)cc1	ADAM10 inh 25.3
CCCCCCCSc1ncnc2[nH]ncc12	ADAM17 inh 12.0
CC(C)NC(=O)c1cc(-c2cccs2)nc2ccccc12	none
C[C@H]1CN([C@@H](C)CO)C(=O)c2cccc(NC(=O)Nc3ccc(C(F)(F)F)cc3)c2O[C@@H]1CN(C)S(=O)(=O)c1ccc(Cl)cc1	ADAM17 inh 9.2, ADAM10 inh 24.1
COc1ccc(S(=O)(=O)N2CCOCC2)cc1N=Nc1sc(N)nc1-c1ccccc1	NPR1 activator 55.3, NPR2 activator 44.5
C=CCNc1nnnc2c1sc1nc(N3CCOCC3)c3c(c12)CCCC3	NPR1 activator 50.0, NPR2 activator 58.4
CC(C)CNc1nnnc2c1sc1nc(N3CCOCC3)c3c(c12)CCCC3	NPR1 activator 51.1, NPR2 activator 52.1
COC(=O)c1c(C)oc2c1cc(NS(=O)(=O)c1cccs1)c1ccccc12	none
COc1ccc(N2C(=O)c3ccccc3NC2c2ccc(NC(C)=O)cc2)c(OC)c1 (configuration not stated)	none
